Data from PubChem BioAssay (Tox21).
Inconclusive results are not listed. Where a call stands in place of a potency, no number is given. The source made the active and inactive calls. Unless noted, calls come from the whole dose curve.

Legend:
[1] = target: Gonadotropin-releasing hormone receptor (Homo sapiens) (UniProt P30968); assay: Human gonadotropin-releasing hormone receptor (GnRHR) small molecule agonists, calcium flux assay in GnRHR-HEK293 cells (AID 1920063); note: nearly all actives have a fitted effect of over 35% in size; note: potency is the fitted concentration of half-maximal effect
How it was run: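 We seeded human GnRHR-expressing HEK293 cells for 18 hours, loaded them with calcium dye for an hour at 37 C, added test compounds, and recorded fluorescence intensity kinetically for three minutes.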

[2] = target: KiSS-1 receptor (Homo sapiens) (UniProt Q969F8); assay: Human kisspeptin (KISS1R) small molecule agonists, calcium flux assay in KISS1R-HEK293 cells (AID 1920064; active = well fitted activation curve with a large enough effect in the repeat runs)
How it was run: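 Kinetic calcium assay, 1 s sampling over 3 min at Ex/Em 480/540, in HEK293 cells engineered with human KISS1R; compounds delivered in DMSO after 1 h dye loading.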

[3] = G protein-coupled receptor (GPCR) small molecule agonists, calcium flux assay: HEK293 wild type cell line counter screen (AID 1920065)
How it was run: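 Calcium-sensitive dye, loaded 1 h at 37 C into cells cultured 18 h, reports compound-evoked calcium release as fluorescence (Ex/Em 480/540), measured over 3 min. Agonist mode; 15-point titrations, triplicate.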

[4] = p53 small molecule agonists, cell-based qHTS assay with human liver microsomes (AID 1963577)
How it was run: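 Fluorescence of the beta-lactamase reporter in p53RE-bla cells, detected with LiveBLAzer substrate (2 h, room temperature, dark), served as the read-out after 16 h compound exposure at 37 C with human liver microsomes and NADPH, each 0.5 mg/mL final.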

[5] = p53 small molecule agonists, cell-based qHTS assay with rat liver microsomes (AID 1963578); note: potency is the fitted concentration of half-maximal effect
How it was run: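 Cells carrying a p53 response element–beta-lactamase reporter were plated and rested 5 h, then dosed with compound in DMSO plus rat liver microsomes and NADPH, each at 0.5 mg/mL final. After 16 h at 37 C, LiveBLAzer substrate was added for 2 h.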

[6] = p53 small molecule agonists, cell-based qHTS assay with human liver microsomes: qHTS cell viability counter screen (AID 1963579); note: nearly all actives have a fitted effect of over 45% in size
How it was run: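 Cytotoxicity counter screen: p53RE-bla, 4,000 cells/well; 5 h settle, 37 C/5% CO2; cpd + HLM 0.5 mg/mL + NADPH 0.5 mg/mL (final); 16 h, 37 C; CellTiter-Glo, 30 min RT, luminescence.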

[7] = p53 small molecule agonists, cell-based qHTS assay with rat liver microsomes: qHTS cell viability counter screen (AID 1963580); note: nearly all actives have a fitted effect of over 45% in size
How it was run: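 In HCT-116 cells carrying a p53 response element-bla reporter, compounds were metabolically activated in situ by rat liver microsomes with NADPH over 16 h. Cell ATP content then served as the cytotoxicity measure.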

[8] = p53 small molecule agonists, cell-based qHTS assay: qHTS cell viability counter screen (AID 1963581); note: nearly all actives have a fitted effect of over 45% in size; note: potency is the fitted concentration of half-maximal effect
How it was run: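 Following 5 h attachment, HCT-116 p53RE-bla cells took up compound for 16 h at 37 C; the reporter was read with B/G FRET substrate (2 h RT), and viability then via CellTiter-Glo ATP luminescence.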

[9] = target: 5-hydroxytryptamine receptor 2A (Homo sapiens) (UniProt P28223); assay: 5-hydroxytryptamine receptor 2A (HTR2A) small molecule antagonists, cell-based qHTS assay (AID 1963586); note: nearly all actives have a fitted effect of over 45% in size; note: potency is the fitted concentration of half-maximal effect
How it was run: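 Antagonist-mode intracellular calcium assay: DOI (4 nM) added after 5 min compound pre-incubation at room temperature to dye-loaded HTR2A-CHO cells. Fluorescence followed for 3 min, sampled every second.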

[10] = target: 5-hydroxytryptamine receptor 2A (Homo sapiens) (UniProt P28223); assay: 5-hydroxytryptamine receptor 2A (HTR2A) small molecule agonists, cell-based qHTS assay (AID 1963587); note: nearly all actives have a fitted effect of over 30% in size; note: potency is the fitted concentration of half-maximal effect
How it was run: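 HTR2A-CHO cells, plated 18 h at 37 C/5% CO2, dye-loaded 1 h at 37 C; compounds in DMSO added by pin tool (agonist mode). Intracellular calcium flux read as kinetic fluorescence on FDSS over 2 min at 1 s intervals.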

[11] = target: Muscarinic acetylcholine receptor M1 (Homo sapiens) (UniProt P11229); assay: Cholinergic receptor muscarinic 1 (CHRM1) small molecule antagonists, cell-based qHTS assay (AID 1963588); note: nearly all actives have a fitted effect of over 40% in size; note: potency is the fitted concentration of half-maximal effect
How it was run: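 CHRM1-CHO calcium-flux assay, antagonist mode. Cells were seeded 18 h, dye-loaded 1 h at 37 C and given compound for 5 min at RT, then acetylcholine was added at 50nM. FDSS fluorescence was read 3 min; 15 concentrations, three runs.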

[12] = target: Muscarinic acetylcholine receptor M1 (Homo sapiens) (UniProt P11229); assay: Cholinergic receptor muscarinic 1 (CHRM1) small molecule agonists, cell-based qHTS assay (AID 1963589); note: nearly all actives have a fitted effect of over 35% in size
How it was run: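 Measures agonist-induced intracellular calcium rise. Stable human CHRM1 CHO line, 1 h dye load at 37 C, compounds from DMSO, kinetic fluorescence read.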

[13] = target: Beta-2 adrenergic receptor (Homo sapiens) (UniProt P07550); assay: Adrenergic beta2 receptor (ADRB2) small molecule antagonists, cell-based qHTS assay (AID 1963592); note: nearly all actives have a fitted effect of over 50% in size; note: potency is the fitted concentration of half-maximal effect
How it was run: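 Cells (CHO, stable ADRB2 overexpression) incubated 18-20hr at 37C; compounds added from DMSO; agonist mix (1nM isoproterenol, 100uM IBMX, 25uM Ro-20-1724) added; 0.5hr RT; d2-cAMP and anti-cAMP-cryptate added; 1hr RT; 665/615 nm read.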

[14] = target: D(2) dopamine receptor (Homo sapiens) (UniProt P14416); assay: Dopamine D2 receptor (DRD2) small molecule agonists, cell-based qHTS assay (AID 1963594); note: nearly all actives have a fitted effect of over 35% in size; note: potency is the fitted concentration of half-maximal effect
How it was run: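 HEK293 cells stably expressing DRD2 were cultured 24 h at 37 C, then given Ro20-1724 (0.1 mM final) and compounds for 10 min at room temperature. NKH477 (200nM) was then added for 30 min. cAMP was read by HTRF.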

[15] = target: D(2) dopamine receptor (Homo sapiens) (UniProt P14416); assay: Dopamine D2 receptor (DRD2) small molecule antagonists, cell-based qHTS assay (AID 1963595; active = well fitted inhibition curve with a large enough effect in the signal ratio in the repeat runs, with a control signal flat; the % refers to the signal ratio; note: potency is the fitted concentration of half-maximal effect)
How it was run: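 Stable D2 receptor HEK293 line, 24 h after seeding. Compound preincubated 10 min, then quinpirole (12 nM) with forskolin analogue NKH477 (200 nM), 30 min, room temperature. Detection by time-resolved FRET of cAMP.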

[16] = p53 small molecule agonists, cell-based qHTS assay (AID 1963582; active = well fitted activation curve with a large enough effect in the signal ratio in the repeat runs, not every such curve was filed as active; the % refers to the signal ratio)
How it was run: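 In this cell-based concentration-response screen, a p53 response element drives beta-lactamase; cells received DMSO-borne compounds after 5 h culture and were incubated a further 16 h before FRET substrate development.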

[17] = cAMP Responsive Elements (CRE) small molecule agonists, cell-based qHTS assay (AID 1963590); note: potency is the fitted concentration of half-maximal effect
How it was run: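 A CRE-responsive beta-lactamase reporter in HEK 293T cells was used. Treatment ran 3 h at 37 C; detection used LiveBLAzer B/G FRET substrate for 2 h at room temperature.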

[18] = cAMP Responsive Elements (CRE) small molecule antagonists, cell-based qHTS assay (AID 1963591; active = well fitted inhibition curve with a large enough effect in the signal ratio in the repeat runs, not every such curve was filed as active; the % refers to the signal ratio)
How it was run: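 HEK293T cells carrying a CRE-driven beta-lactamase reporter receive compound and NKH477 (0.25 uM final) for 3 h. Fluorescence from LiveBLAzer B/G FRET substrate is read after 2 h at room temperature.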

[19] = target: Beta-2 adrenergic receptor (Homo sapiens) (UniProt P07550); assay: Adrenergic beta2 receptor (ADRB2) small molecule agonists, cell-based qHTS assay (AID 1963593);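 note: CHO cells stably overexpressing human ADRB2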
How it was run: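 CHO cells stably over-expressing ADRB2 were plated overnight at 37C, then dosed with compounds plus a stimulation mix containing 100uM IBMX and 25uM Ro-20-1724 for 0.5hr at room temperature. cAMP was measured by HTRF competition, 1hr.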

Gonadotropin-releasing hormone receptor (Homo sapiens), sequence (P30968 whole entry, looked up): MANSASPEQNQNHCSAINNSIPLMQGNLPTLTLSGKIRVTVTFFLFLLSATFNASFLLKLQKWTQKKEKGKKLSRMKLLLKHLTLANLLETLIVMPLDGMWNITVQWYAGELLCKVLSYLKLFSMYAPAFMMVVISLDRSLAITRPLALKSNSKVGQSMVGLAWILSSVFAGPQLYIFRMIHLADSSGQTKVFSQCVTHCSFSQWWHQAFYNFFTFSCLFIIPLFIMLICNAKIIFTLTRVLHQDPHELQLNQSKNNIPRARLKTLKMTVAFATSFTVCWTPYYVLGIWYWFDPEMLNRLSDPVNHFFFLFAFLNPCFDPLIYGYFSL
D(2) dopamine receptor (Homo sapiens), sequence (P14416 whole entry, looked up): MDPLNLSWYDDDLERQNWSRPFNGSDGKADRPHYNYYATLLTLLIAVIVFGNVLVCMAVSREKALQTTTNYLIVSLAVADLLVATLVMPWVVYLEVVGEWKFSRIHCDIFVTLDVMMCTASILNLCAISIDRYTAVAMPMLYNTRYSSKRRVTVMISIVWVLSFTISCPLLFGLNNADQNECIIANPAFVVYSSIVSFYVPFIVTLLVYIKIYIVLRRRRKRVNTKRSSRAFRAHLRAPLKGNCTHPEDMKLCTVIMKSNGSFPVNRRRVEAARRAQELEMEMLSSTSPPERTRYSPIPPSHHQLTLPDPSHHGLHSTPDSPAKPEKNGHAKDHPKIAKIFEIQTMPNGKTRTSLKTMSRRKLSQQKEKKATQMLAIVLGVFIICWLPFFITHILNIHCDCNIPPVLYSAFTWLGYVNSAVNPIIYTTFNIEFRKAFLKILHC
5-hydroxytryptamine receptor 2A (Homo sapiens), sequence (P28223 whole entry, looked up): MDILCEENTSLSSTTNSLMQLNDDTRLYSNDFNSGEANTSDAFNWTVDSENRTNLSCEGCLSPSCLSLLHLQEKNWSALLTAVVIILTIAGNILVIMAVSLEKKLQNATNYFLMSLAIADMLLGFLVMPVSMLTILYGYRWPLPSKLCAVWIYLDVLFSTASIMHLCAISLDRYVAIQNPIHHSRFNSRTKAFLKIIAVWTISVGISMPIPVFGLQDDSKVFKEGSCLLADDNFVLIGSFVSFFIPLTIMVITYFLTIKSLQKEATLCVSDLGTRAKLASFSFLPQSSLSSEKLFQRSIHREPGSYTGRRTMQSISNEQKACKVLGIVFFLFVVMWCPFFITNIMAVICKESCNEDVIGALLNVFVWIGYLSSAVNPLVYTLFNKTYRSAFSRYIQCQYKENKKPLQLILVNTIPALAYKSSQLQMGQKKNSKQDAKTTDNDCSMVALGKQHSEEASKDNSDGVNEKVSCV
Muscarinic acetylcholine receptor M1 (Homo sapiens), sequence (P11229 whole entry, looked up): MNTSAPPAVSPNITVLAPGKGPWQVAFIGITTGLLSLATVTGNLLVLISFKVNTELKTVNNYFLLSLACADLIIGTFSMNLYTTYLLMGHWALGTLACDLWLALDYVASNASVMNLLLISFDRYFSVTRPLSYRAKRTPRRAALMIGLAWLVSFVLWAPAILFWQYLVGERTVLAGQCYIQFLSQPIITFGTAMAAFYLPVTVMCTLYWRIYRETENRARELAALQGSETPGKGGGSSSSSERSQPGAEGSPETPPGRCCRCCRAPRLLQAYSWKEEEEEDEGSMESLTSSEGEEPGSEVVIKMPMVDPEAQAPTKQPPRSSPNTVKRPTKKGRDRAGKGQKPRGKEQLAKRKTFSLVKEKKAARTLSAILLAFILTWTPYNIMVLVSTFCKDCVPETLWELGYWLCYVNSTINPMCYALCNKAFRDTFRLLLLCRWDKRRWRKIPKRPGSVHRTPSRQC
KiSS-1 receptor (Homo sapiens), sequence (Q969F8 whole entry, looked up): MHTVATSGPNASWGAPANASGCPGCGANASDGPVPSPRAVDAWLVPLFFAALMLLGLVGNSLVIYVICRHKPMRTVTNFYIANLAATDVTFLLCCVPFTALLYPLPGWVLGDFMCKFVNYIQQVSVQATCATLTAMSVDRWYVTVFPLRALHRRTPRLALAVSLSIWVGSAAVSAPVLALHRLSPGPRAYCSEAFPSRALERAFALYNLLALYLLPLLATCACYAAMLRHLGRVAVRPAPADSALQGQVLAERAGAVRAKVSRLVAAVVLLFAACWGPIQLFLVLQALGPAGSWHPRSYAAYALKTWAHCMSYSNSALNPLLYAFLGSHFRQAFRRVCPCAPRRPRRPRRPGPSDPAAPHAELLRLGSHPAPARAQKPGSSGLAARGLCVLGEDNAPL
Beta-2 adrenergic receptor (Homo sapiens), sequence (P07550 whole entry, looked up): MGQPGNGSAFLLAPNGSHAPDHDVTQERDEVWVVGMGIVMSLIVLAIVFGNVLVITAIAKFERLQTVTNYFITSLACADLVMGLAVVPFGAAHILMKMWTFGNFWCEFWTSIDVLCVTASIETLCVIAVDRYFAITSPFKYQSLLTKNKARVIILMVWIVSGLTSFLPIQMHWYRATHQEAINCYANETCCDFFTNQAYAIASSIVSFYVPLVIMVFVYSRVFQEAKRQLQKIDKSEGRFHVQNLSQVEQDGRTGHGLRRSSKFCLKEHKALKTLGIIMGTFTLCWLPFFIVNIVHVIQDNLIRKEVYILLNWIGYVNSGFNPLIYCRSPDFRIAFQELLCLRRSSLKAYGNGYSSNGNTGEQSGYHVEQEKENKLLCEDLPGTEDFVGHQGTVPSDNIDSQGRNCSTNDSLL

| SMILES | Potency [1] | Potency [2] | Potency [3] | Potency [4] | Potency [5] | Potency [6] | Potency [7] | Potency [8] | Potency [9] | Potency [10] | Potency [11] | Potency [12] | Potency [13] | Potency [14] | Potency [15] | Potency [16] | Potency [17] | Potency [18] | Potency [19] |
| --- | --- | --- | --- | --- | --- | --- | --- | --- | --- | --- | --- | --- | --- | --- | --- | --- | --- | --- | --- |
| CCOC(=O)c1ccc(C2CCC(NC[C@H](O)COc3ccc(O)c(NS(C)(=O)=O)c3)CC2)cc1 (some centres undefined) | inactive | inactive | inactive | inactive | inactive | inactive | inactive | inactive | inactive | inactive | 8.69 µM (active) | inactive | 7.96 µM (active) | 0.0796 µM (active) | inactive |  |  |  |  |
| CCC(Cl)C(Cl)C(Cl)CC(Cl)C(Cl)C(C)Cl (centres undefined) | inactive | inactive | inactive | inactive | inactive | inactive | inactive | inactive | inactive | inactive | inactive | inactive | inactive | inactive | inactive | inactive | inactive | inactive | inactive |
| NCCCOCCOCCOCCCN | inactive | inactive | inactive | inactive | inactive | inactive | inactive | inactive | inactive | inactive | inactive | inactive | inactive | inactive |  |  |  |  |  |
| Cc1cccc(Nc2ccccc2)c1 | inactive | inactive | inactive | inactive | inactive | inactive | inactive | inactive | inactive | inactive | inactive | inactive | inactive | inactive | inactive | inactive |  |  | inactive |
| COc1cc2c(cc1OC)-c1cc(=Nc3c(C)cc(C)cc3C)n(C)c(=O)n1CC2 | inactive | inactive | inactive | inactive | inactive |  |  | inactive | inactive | inactive |  | inactive |  | inactive | 15 µM (active) | inactive | 4.22 µM (active) |  |  |
| Nc1cc(Cl)c([N+](=O)[O-])cc1O | inactive | inactive | inactive | inactive | inactive | inactive | inactive | inactive | inactive | inactive | inactive |  | inactive | inactive | inactive | inactive | inactive | inactive | inactive |
| Cc1ccc(O)c(N)c1 | inactive | inactive | inactive | inactive | inactive | inactive | inactive | inactive | inactive | inactive | inactive |  | inactive | inactive |  | inactive | inactive | inactive | inactive |
| O=S(=O)(O)c1ccccc1/C=C/c1ccc(-c2ccc(/C=C/c3ccccc3S(=O)(=O)O)cc2)cc1 | inactive | inactive | inactive |  | 11.7 µM (active) | inactive | inactive |  | inactive |  |  | inactive | inactive | inactive | inactive |  |  |  |  |
| CCCCCCCCCc1ccc(OCCOCCO)cc1 | 13 µM (active) | inactive | inactive | inactive |  |  | inactive | inactive | 5.58 µM (active) | 20.5 µM (active) |  |  | inactive | inactive | 25.6 µM (active) |  |  |  | inactive |
| CCCn1cc[n+](C)c1C | inactive | inactive | inactive |  | inactive | inactive | inactive | inactive | inactive | inactive | inactive | inactive | inactive | inactive | inactive | inactive | inactive | inactive | inactive |
| C=CC(=O)N1CCOCC1 | inactive | inactive | inactive |  |  | inactive | inactive | inactive | inactive | inactive | inactive | inactive | inactive | inactive | inactive |  | inactive | inactive | inactive |
| COCCOC | inactive | inactive | inactive |  |  | inactive | inactive | 2.75 µM (active) | inactive | inactive | inactive |  | inactive | inactive | inactive |  | inactive |  |  |
| CN(C/C=C/c1ccccc1)Cc1cccc2ccccc12 | inactive | inactive | inactive |  | inactive | inactive | inactive | inactive |  | inactive | inactive | inactive | inactive | inactive | 6.68 µM (active) | inactive |  |  |  |
| CC(C)c1nnc2ccc(-c3ocnc3-c3cc(F)ccc3F)cn12 | inactive | inactive | inactive |  |  |  |  | inactive | inactive | inactive |  | inactive | inactive | inactive | inactive | inactive |  |  |  |
| O=C1Cc2cc(CCN3CCN(c4nsc5ccccc45)CC3)c(Cl)cc2N1 | inactive | inactive | inactive |  | inactive | inactive | inactive |  |  | inactive | 5.16 µM (active) | inactive | inactive | inactive |  |  | inactive |  |  |
| CN1CCC[C@@H]1CCO[C@](C)(c1ccccc1)c1ccc(Cl)cc1 | inactive | inactive | inactive | inactive |  | inactive | inactive | inactive |  |  |  |  |  | inactive |  | inactive |  |  |  |
| c1ccc2sc(SN(C3CCCCC3)C3CCCCC3)nc2c1 | inactive | inactive | inactive |  |  | inactive | inactive | inactive | inactive | inactive | inactive |  | inactive | inactive | inactive |  | inactive |  | inactive |
| c1ccc(C(O[C@@H]2CCCN(CCc3ccc4c(c3)OCO4)C2)c2ccccc2)cc1 | inactive | inactive | inactive |  | inactive | inactive | inactive | inactive |  |  | 0.119 µM (active) | inactive |  | inactive | inactive |  |  |  |  |
